Results reported in the supplement of paper PMC7380943.
Structures can show the parent of a compound that is named as a salt. ± gives the standard deviation of the averaged measurements.

Assays:
[1] = test system: CLZ3 (HCA2 human fibroblast dual HR-NHEJ reporter); test: NHEJ repair efficiency (GFP+ cells) relative to control (log10 fold); higher = more non-homologous end joining; settings: 5 µM; doxycycline 0.5 ug/mL
[2] = test system: CLZ3 (HCA2 human fibroblast dual HR-NHEJ reporter); test: HR repair efficiency (tdTomato+ cells) relative to control (log10 fold); higher = more homologous recombination; settings: 5 µM; doxycycline 0.5 ug/mL
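Throughout, for HR repair efficiency (tdTomato+ cells) relative to control: compound given one day before doxycycline, which switches on I-SceI endonuclease expression to create double-strand breaks within the integrated reporter.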
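Throughout, for NHEJ repair efficiency (GFP+ cells) relative to control: compound given one day ahead of doxycycline, which switches on I-SceI endonuclease to cut the chromosomally integrated reporter and create DSBs.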

Compound | NHEJ repair efficiency (log10) [1] | HR repair efficiency (log10) [2]
COC1=C[C@@H]2[C@@H]3Cc4ccc(OC)c(O)c4[C@]2(CCN3C)CC1=O [Sinomenine] | 0.154 | 0.274
CC(=O)[C@]1(O)CC[C@@]2(O)[C@]1(C)[C@H](OC(=O)/C=C(\C)C(C)C)C[C@@H]1[C@@]3(C)CC[C@H](O)CC3=CC[C@]12O [Caudatin] | -0.0815 | -0.0376
COc1ccc(Cc2nccc3cc(OC)c(OC)cc23)cc1OC [Papaverine hydrochloride] | -0.296 | -0.22
CCN1CC2(COC)CCC(O)C34C5CC6C(OC)CC(O)(C5C6O)C(C(OC)C23)C14 (centres undefined) [Bullatine B] | -0.0469 | 0.0659
N#C[C@H](O[C@@H]1O[C@H](CO[C@@H]2O[C@H](CO)[C@@H](O)[C@H](O)[C@H]2O)[C@@H](O)[C@H](O)[C@H]1O)c1ccccc1 [Amygdalin] | -0.0091 | 0.107
CCC(C)C(=O)O[C@@H]1[C@@H](OC(C)=O)[C@]2(C)[C@H](C(C)=O)CC[C@@]23O[C@]32CC[C@H]3C[C@@H](O[C@H]4C[C@@H](OC)[C@H](O[C@@H]5O[C@H](C)[C@@H](O)[C@@H](OC)[C@H]5O)[C@@H](C)O4)CC[C@]3(C)[C@@H]12 (some centres undefined) [Tenacissoside H] | -0.0163 | 0.0233
O=c1ccc2ccc3occc3c2o1 [Isopsoralen] | -0.0427 | -0.0598
C=C[C@@H]1C2=CCOC(=O)C2=CO[C@H]1O[C@@H]1O[C@H](CO)[C@@H](O)[C@H](O)[C@H]1O [Gentiopicrin] | -0.0046 | 0.0966
CCN1C[C@]2(COC)[C@H](O)C[C@H](OC)[C@]34C1[C@H]([C@H](OC)[C@H]23)[C@@]1(OC(C)=O)C[C@H](OC)[C@@]2(O)C[C@@H]4[C@@H]1[C@H]2OC(=O)c1ccccc1 [Indaconitine] | 0.0186 | 0.112
CN(C)Cc1c[nH]c2ccccc12 [Gramine] | 0.014 | -0.0905
CC(C)c1ccc2c(c1O)CC[C@H]1C3=C(CC[C@]21C)C(=O)OC3 [Triptophenolide] | -0.142 ± 0.096 | -0.108 ± 0.2
CC(C)=CCC[C@@](C)(O)[C@H]1CC[C@]2(C)[C@@H]1[C@H](O)C[C@@H]1[C@@]3(C)CC[C@H](O[C@@H]4O[C@H](CO)[C@@H](O)[C@H](O)[C@H]4O)C(C)(C)[C@@H]3CC[C@]12C [R-Ginsenoside Rh2] | -0.0662 | -0.111
O=C(O)[C@@H]1[C@H](C(=O)O)[C@H]2CC[C@@H]1O2 [Endothall Disodium Salt] | 0.13 | 0.143
C=C[C@H]1CN2CC[C@]3(C(=O)Nc4ccccc43)[C@@H]2C[C@@H]1/C(=C\OC)C(=O)OC [Corynoxeine] | -0.123 | -0.139
O=C1C[C@@H]2OCC=C3CN4CC[C@]56c7ccccc7N1[C@H]5[C@H]2[C@H]3C[C@H]46 [Strychnine] | 0.104 | -0.0183
CCN1C[C@]2(COC)CC[C@H](OC)[C@]34C1[C@H]([C@H](OC)[C@H]23)[C@@]1(O)C[C@H](OC)[C@H]2C[C@@H]4[C@@H]1[C@H]2O [Chasmanine] | 0.0232 | -0.00256
CCN1C[C@]2(COC)CC[C@H](O)[C@]34C1[C@@](O)([C@@H](OC)[C@H]23)[C@@]1(O)C[C@H](OC)[C@H]2C[C@@H]4[C@@H]1[C@H]2OC [Delsoline] | -0.0325 | 0.0487
N#CCc1ccc2c(c1)OCO2 [Homopiperonylonitrile] | 0.103 | 0.127
O=C1C=CC[C@@H]2[C@H]3CCCN4CCC[C@@H](CN12)[C@@H]34 [Sophocarpine] | -0.0254 | 0.165
O=C/C=C/c1ccccc1 [Cinnamaldehyde] | 0.0683 | -0.0835
C[C@H]1C(=O)O[C@@H]2CCN3CC=C(COC(=O)[C@](C)(O)[C@]1(C)O)[C@H]23 [Monocrotaline] | -0.0165 | 0.0383
O=c1cccc2n1C[C@@H]1CNC[C@H]2C1 [Cytisine] | 0.00702 | 0.264
COc1cc2c3c(c1OC)-c1ccccc1C[C@H]3N(C)CC2 [Nuciferine] | 0.114 | 0.137
O=c1ccc2cc3ccoc3c(O)c2o1 [Xanthotoxol] | 0.0631 | -0.0752
CC(C)=CCC[C@](C)(O)[C@H]1CC[C@]2(C)[C@@H]1[C@H](O)C[C@@H]1[C@@]3(C)CC[C@H](O)C(C)(C)[C@@H]3[C@@H](O[C@@H]3O[C@H](CO)[C@@H](O)[C@H](O)[C@H]3O)C[C@]12C [Ginsenoside Rh1] | -0.0663 | 0.25
CC(C)=CCOc1c2occc2cc2ccc(=O)oc12 [Imperatorin] | 0.0993 ± 0.22 | 0.135 ± 0.28

Compound | NHEJ repair efficiency (log10) [1] | HR repair efficiency (log10) [2]
C/C=C/C#CC#C/C=C/c1ccco1 [Atractylodin] | 0.014 | 0.114
N#C/C=C1/C=C[C@@H](O)[C@H](O)[C@H]1O[C@@H]1O[C@H](CO)[C@@H](O)[C@H](O)[C@H]1O [Lithospermoside] | 0.0837 | 0.0424
COC[C@@]12CC[C@H](OC)[C@]34C([C@H]([C@H](OC)[C@H]13)[C@]1(O)[C@H]3[C@@H](OC(=O)c5ccccc5)[C@](O)(C[C@H]34)[C@@H](OC)[C@@H]1O)N(C)C2 [Benzoylhypaconine] | -0.013 | 0.00783
CCN1C[C@]2(COC)[C@H](O)C[C@H](OC)[C@]34C1[C@H]([C@H](OC)[C@H]23)[C@@]1(OC(C)=O)C[C@H](OC)[C@@H]2C[C@@H]4[C@@H]1[C@H]2OC(=O)c1ccccc1 [13-Dehydroxyindaconintine] | 0.0298 | -0.0247
COc1c(C)c(O)cc2[o+]c(-c3ccccc3)ccc12.[O-][Cl+3]([O-])([O-])[O-] [Dracorhodin perochlorate] | 0.134 | 0.0436
C[C@H]1CC[C@@H]2N(C1)C[C@H]1[C@@H]3C[C@H]4[C@@H](C[C@H](O)[C@H]5C[C@@H](O)CC[C@@]54C)[C@@H]3CC[C@@H]1[C@]2(C)O [Peimine] | -0.07 | -0.0412
CC1=C2C[C@H]3[C@@H](CC(=O)[C@H]4C[C@@H](O)CC[C@@]43C)[C@@H]2CC[C@]12O[C@@H]1C[C@H](C)CN[C@H]1[C@H]2C [Peimisine] | -0.0359 | -0.00991
c1cc2c(cc1[C@H]1OC[C@H]3[C@@H]1CO[C@@H]3c1ccc3c(c1)OCO3)OCO2 [Sesamin] | 0.0857 | 0.185
c1c2c(cc3c1OCO3)-c1cc3ccc4c(c3c[n+]1CC2)OCO4 [Coptisine Chloride] | -0.16 | 0.0577
O=C1C=CC(=O)c2c(O)cccc21 [Juglone] | 0.0328 | -0.281
CCN1C[C@]2(COC)[C@H](O)C[C@H](OC)[C@@]34[C@@H]5C[C@@]6(O)[C@H](OC(=O)c7ccccc7)[C@@H]5[C@@](O)([C@@H]([C@H](OC)[C@H]23)[C@@H]14)[C@@H](O)[C@@H]6OC [Benzoylaconine] | -0.0909 | 0.0403
C[C@H]1CC[C@H]2[C@H](C)[C@@H]3CC[C@@H]4[C@@H](C[C@H]5[C@H]4C[C@@H](O)[C@H]4C[C@@H](O)CC[C@@]45C)[C@@H]3CN2C1 [Hupehenine] | 0.00613 | -0.0543
COc1cc2c(cc1OC)[C@@]13CCN4CC5=CCO[C@H]6CC(=O)N2[C@H]1[C@H]6[C@H]5C[C@H]43 [Brucine] | -0.228 | -0.24
COc1cccc2c1cc([N+](=O)[O-])c1c(C(=O)O)cc3c(c12)OCO3 [Aristolochic acid A] | 0.203 | 0.0578
COC[C@@]12CC[C@H](OC)[C@]34C(C([C@H](OC)[C@H]13)[C@]1(OC(C)=O)[C@H]3[C@@H](OC(=O)c5ccccc5)[C@](O)(C[C@H]34)[C@@H](OC)[C@@H]1O)N(C)C2 [Hypaconitine] | 0.0511 | 0.0965
CCN1C[C@]2(COC)CC[C@H](OC)[C@]34C1[C@H]([C@H](OC)[C@H]23)[C@@]1(OC(C)=O)C[C@H](OC)[C@@]2(O)C[C@@H]4[C@@H]1[C@H]2OC(=O)c1ccc(OC)cc1 [Crassicauline A] | 0.00451 | 0.0792
CNCC(O)c1ccc(O)cc1 (centres undefined) [Synephrine] | 0.0915 | 0.108
CCN1C[C@]2(COC)[C@H](O)C[C@H](OC)[C@]34C1[C@H]([C@H](OC)[C@H]23)[C@]1(O)[C@H]2[C@@H](O)[C@](O)(C[C@H]24)[C@@H](OC)[C@@H]1O [Aconine] | -0.104 | 0.0705
O=C(/C=C/c1ccccc1)OC[C@H]1O[C@@H](O[C@@H]2OC=C[C@H]3[C@H](O)[C@@H]4O[C@]4(CO)[C@@H]23)[C@H](O)[C@@H](O)[C@@H]1O [Picroside I] | -0.0564 | -0.0261
CN[C@@H](C)[C@H](O)c1ccccc1 [Ephedrine hydrochloride] | 0.0488 | -0.0579
COc1cc2c(cc1O)C[C@@H]1NCCc3cc(OC)c(O)c-2c31 [Norisoboldine] | -0.132 | -0.0981
CCC1=C[C@H]2CN3CCc4c([nH]c5ccccc45)[C@](C(=O)OC)(C2)[C@H]13 [Catharanthine] | 0.00477 | 0.0298
CC(C)(C)[C@]1(O)CC2OC(=O)CC23C(=O)OC2OC(=O)[C@H](O)C231 (some centres undefined) [Bilobalide] | 0.0452 | 0.0541
CCN1C[C@]2(COC)CC[C@H](OC)[C@]34C1[C@H](C[C@H]23)[C@@]1(O)C[C@H](OC)[C@H]2C[C@@H]4[C@@H]1[C@H]2O [Talatisamine] | 0.0604 | 0.0585
O=c1ccc2cc(O[C@@H]3O[C@H](CO)[C@@H](O)[C@H](O)[C@H]3O)c(O)cc2o1 [Esculin Sesquihydrate] | 0.0261 | 0.046
CCCC[N+]1(C)[C@@H]2C[C@@H](OC(=O)[C@H](CO)c3ccccc3)C[C@H]1[C@@H]1O[C@@H]12 (some centres undefined) [Scopolamine Butylbromide] | -0.172 | 0.0357
